In the library only some 2.8% were active in any assay of this set; here they are far more common.
esBAF inh: Bmi1 luciferase reporter increase in mESCs, primary screen, esBAF inhibitor project, mouse ES cells, Bmi1 luciferase knock-in, single point; 24 h; 100% = twice the neutral-well signal; reporter increase, % at 12.5 µM; 2% of 350,000 active; AID 602393, 2012; in the data active means activation above about 40%; inconclusive means no clear call, values can overlap the other calls;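 further: a rise in the Bmi1 reporter signal indicates esBAF inhibition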
MITF act: activators of MITF-driven TRPM1 promoter reporter, primary screen, cell-based, SK-MEL-5, luciferase, single point | SK-MEL-5 TRPM1-promoter luciferase, 24 h; % of positive control, neutral wells = 0 | activation, % at 12.5 µM | 0.75% of 300,000 active | AID 588334, 2011;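 active means mean activation of at least 80% with every replicate also reaching 80%; inconclusive means mean reaches 80% but some replicate falls short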
Wnt act: Wnt/beta-catenin pathway activators, primary screen, cell-based, plate reader, single point; Wnt/beta-catenin reporter cell assay, activator; activation, % at 9.35 µM; 1.2% of 300,000 active; in the data active means activation above about 30%, passing the limit was not always enough; inconclusive means no clear call, values can overlap the other calls
FXN GAA850 act: FXN promoter activators, primary screen, cell-based, luciferase luminescence, HEK293 lucGAA850; 0.56% of 360,000 active; activation, % at 6 µM; HEK293 lucGAA850 FXN promoter luciferase reporter, 24 h; percent of 10 µM SAHA response;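 active means activation above the average of all compounds screened plus 3 SD, cutoff fixed separately per campaign, cut at about 7.5% in these data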
Large screens that a line does not name were inactive.

COc1cccc(-c2ccc3c(c2)[C@@H]2[C@@H](CCN2S(=O)(=O)c2cccc(OC)c2)[C@H](CO)N3)c1	none (no result: MITF act, Wnt act, FXN GAA850 act)
O=C(CCSc1ccc(Cl)cc1)NC1CCCCC1	none (no result: esBAF inh, Wnt act)
N#CC(Cc1cccs1)c1nc2ccccc2[nH]1 (stereo unspecified)	none (no result: MITF act)
Cc1cc(C)n(-c2cc(C(C)(C)C)nc3c(-c4ccc(Cl)cc4)cnn23)n1	none (no result: Wnt act)
C[C@H](CO)N1C[C@H](C)[C@H](CN(C)C(=O)c2cccc(F)c2)Oc2ncc(-c3cccnc3)cc2C1=O	none (no result: MITF act, Wnt act, FXN GAA850 act)
O=c1[nH]c2ccc(NCc3ccc(OCc4ccccc4Cl)cc3)cc2[nH]1	MITF act 82.6
CC(=O)c1c(C)[nH]c(C(=O)OCc2c(F)cccc2Cl)c1C	none
COc1ccccc1/C=C/C(=O)NCCC1=CCCCC1	Wnt act 53 (no result: esBAF inh)
Clc1ccc(C2=Nn3c(nnc3-c3cc(-c4ccccc4)n[nH]3)SC2)cc1	none (no result: Wnt act)
CC1=CCC(C(=O)O)C(C(=O)Nc2ccc(-c3nc4ccc(C)cc4s3)cc2)C1 (stereo unspecified)	Wnt act 58
N#Cc1ccccc1NC(=O)c1ccc2c(Cl)c3c(nc2c1)CCCC3	esBAF inh 79.9 (no result: Wnt act)
Cc1cc(C(=O)Nc2cccc3c2O[C@@H](CN(C)Cc2ccccc2)[C@@H](C)CN([C@@H](C)CO)C3=O)n(C)n1	none (no result: MITF act, Wnt act, FXN GAA850 act)
O=C(Nc1ccsc1C(=O)O)c1ccc(Cl)cc1	esBAF inh 61
C[C@@H]1CCCCO[C@@H](CN(C)Cc2ccncc2)[C@H](C)CN([C@@H](C)CO)C(=O)c2cc(NC(=O)C3CCCCC3)ccc2O1	none (no result: MITF act, Wnt act, FXN GAA850 act)
C[C@@H]1CN([C@@H](C)CO)C(=O)Cc2cc(NC(=O)c3ccncc3)ccc2O[C@@H]1CN(C)C(=O)NC1CCCCC1	none (no result: MITF act, Wnt act, FXN GAA850 act)
CCOC(=O)c1snc(C(=O)NC2CCCCC2)c1N	esBAF inh 60, MITF act 84
Cc1ccc(C(=O)NC2CCCC2)s1	none (no result: esBAF inh)
Nc1ccc(N=Nc2ccccc2)c(N)n1	MITF act 94
Cc1ccccc1NC(=O)c1cc2ccccc2o1	esBAF inh 47
CC(=O)c1ccc(OCc2cc(C(=O)NCCN3CCCC(O)C3)no2)cc1 (stereo unspecified)	none
CN(C)c1ccc(/C=N/c2cc(-c3ccccc3)nn2-c2ccccc2)cc1	esBAF inh 62 (no result: MITF act)
C[C@@H]1CN([C@H](C)CO)C(=O)c2cc(N(C)C)ccc2O[C@@H](C)CCCCO[C@@H]1CN(C)Cc1ccc2c(c1)OCO2	none (no result: MITF act, Wnt act, FXN GAA850 act)
CO[C@@H]1CN(C)C(=O)c2cc(NS(=O)(=O)CC(F)(F)F)ccc2OC[C@H](C)N(Cc2nccs2)C[C@H]1C	none (no result: MITF act, Wnt act, FXN GAA850 act)
CCOC(=O)c1sc(N/N=C/c2cccc(C)c2)nc1C	esBAF inh 58, MITF act 99
COc1cc2c(cc1OC)-c1cc(N3CCc4ccccc43)nc(=O)n1CC2	none (no result: esBAF inh, MITF act)
CN(C)CCCNc1ncnc2c1c(-c1ccccc1)cn2-c1ccccc1	none
Cc1cc(C)cc(NC(=O)c2ccc3nc[nH]c3c2)c1	none
O=C(C[C@H]1CC[C@H]2[C@@H](COC[C@@H](O)CN2C(=O)c2ccccc2)O1)N1CCc2ccccc2C1	none (no result: MITF act, Wnt act, FXN GAA850 act)
Cc1ccc(NC(=O)c2ccc3ccccc3n2)nc1	Wnt act 77
Cc1nn(-c2ccccc2)c(C)c1C(=O)NCCc1ccc(Cl)cc1	none (no result: esBAF inh)
C#CCN(CC=C)C(=O)CCc1nnc(COc2ccccc2)o1	esBAF inh 59
CN1C(=O)c2cc(NC(=O)C3CCCC3)ccc2OC[C@@H]2O[C@@H](CC(=O)NCC3CC3)CC[C@H]21	none (no result: MITF act, Wnt act, FXN GAA850 act)
C[C@H](CO)N1C[C@H](C)[C@@H](CN(C)C(=O)c2ccc(F)cc2)Oc2cc(C3=CCCC3)ccc2S1(=O)=O	none (no result: MITF act, Wnt act, FXN GAA850 act)
Cc1ccc(OCC(=O)Nc2ccc(Cl)cc2)c([N+](=O)[O-])n1	esBAF inh 62.9, MITF act 109.7, Wnt act 41.5
Oc1ccc(-c2csc(NCc3ccco3)n2)cc1	esBAF inh 48.8 (no result: MITF act)
Cc1cc(NC(=O)CSCC(=O)Nc2cc(C(F)(F)F)ccc2N2CCOCC2)no1	none
Cc1nn(-c2ccccc2)c2sc(C(=O)O)cc12	none (no result: MITF act, Wnt act)
CC1CCCN(c2ccc3nc4ccccc4c(=O)n3n2)C1 (stereo unspecified)	none (no result: esBAF inh)
CN(C)Cc1c(O)ccc2c(=O)c(-c3ccc(Cl)cc3)coc12	esBAF inh 64
Nc1c2c(=O)oc(-c3ccccc3)cc2nn1-c1ccccc1	esBAF inh 70 (no result: MITF act, Wnt act)
C[C@H](CO)N1C[C@H](C)[C@@H](CN(C)S(=O)(=O)c2cn(C)cn2)Oc2ccc(NC(=O)CCC(F)(F)F)cc2C1=O	none (no result: MITF act, Wnt act, FXN GAA850 act)
Cc1ccc(-c2nc3ccccn3c2NCc2ccc3c(c2)OCO3)cc1	esBAF inh 44, Wnt act inconclusive
O=Cc1cccc(OCc2cccc3ccccc23)c1	esBAF inh 66
Cc1nc2ccc(NC(=O)c3ccc(Cl)s3)cc2s1	esBAF inh 79, MITF act 87
Cc1cc(NC(=O)CCS(=O)(=O)c2nc(-c3ccccc3)cc(C(F)(F)F)n2)no1	none (no result: MITF act)
CO[C@@H]1CN(C)C(=O)c2cc(NC(=O)c3cc(C)on3)ccc2OC[C@@H](C)NC[C@@H]1C	none (no result: MITF act, Wnt act, FXN GAA850 act)
CO[C@@H]1CN(C)C(=O)c2cc(NC(=O)c3ccccc3)ccc2OC[C@H](C)NC[C@H]1C	none (no result: MITF act, Wnt act, FXN GAA850 act)
CN(C)C(=O)C[C@H]1C[C@@H]2c3cc(NC(=O)NC4CCCCC4)ccc3O[C@@H]2[C@H](CO)O1	none (no result: MITF act, Wnt act, FXN GAA850 act)
O=C(Nc1nc2ccc(Cl)cc2s1)C1CC1	Wnt act 60 (no result: esBAF inh, MITF act)
CC1CCC(NC(=O)c2ccc(Br)o2)CC1 (stereo unspecified)	none (no result: MITF act)
C[C@H](CO)N1C[C@H](C)[C@H](CN(C)C(=O)CN(C)C)Oc2ncc(C#Cc3ccncc3)cc2C1=O	none (no result: MITF act, Wnt act, FXN GAA850 act)
COc1ccc(-c2noc(-c3ccc4c(c3)OCO4)n2)cc1	MITF act 87 (no result: esBAF inh)
CN(CC1CCCCO1)C(=O)c1cc(COc2ccc(F)cc2Cl)on1 (stereo unspecified)	esBAF inh 43
COc1cc(Cl)ccc1OCc1cc(C(=O)N(C)CC2CCCCO2)no1 (stereo unspecified)	esBAF inh 70, Wnt act 40
Cc1cc(/C=N\NC(=O)c2cccs2)c(C)n1-c1ccc2ncccc2c1	esBAF inh 72.4
O=C(Nc1cc(F)c(Br)cc1F)c1ccc(Cl)cc1	Wnt act 49 (no result: esBAF inh)
Cc1nc(NCc2ccco2)c2c(C)c(C)sc2n1	none (no result: Wnt act)
CCOC(=O)N1CCN(C(=O)c2cc(COc3c(F)cccc3F)on2)CC1	esBAF inh 57.8, Wnt act 44.7
Nc1cccc(Oc2ccc3c(c2)C(=O)N(CC2CCCO2)C3=O)c1 (stereo unspecified)	esBAF inh 50
COc1cc(C(=O)Nc2ccc(N(C)C)cc2)cc(OC)c1OC	esBAF inh 71 (no result: Wnt act)
COc1ccc(OCc2cc(C(=O)N(C)CC3CCCCO3)no2)c(Cl)c1 (stereo unspecified)	esBAF inh 41
N#CC(Cc1ccc(OC(F)F)cc1)c1nc2ccccc2[nH]1 (stereo unspecified)	esBAF inh 59.6, MITF act 91.1
CCOC(=O)c1csc(Nc2nc3ccc(F)cc3s2)n1	Wnt act 38.7 (no result: esBAF inh)
c1ccc(-c2noc(-c3ccc4c(c3)OCO4)n2)cc1	none (no result: esBAF inh)
